# Where a chain is given by its changes, count along the chain named.
# Columns and labels:
# Test in all cases: PBM; 200 nM protein, PBS
# Settings in all cases: dsDNA, one strand shown
# [1] = target: T1, SIX6 (Homo sapiens, UniProt O95475 114-200, L167I)
# T1 sequence: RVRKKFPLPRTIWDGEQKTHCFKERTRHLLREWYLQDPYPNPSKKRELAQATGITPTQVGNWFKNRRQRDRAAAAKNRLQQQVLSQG
# [2] = target: T2, SIX6 (Homo sapiens, UniProt O95475 114-200, L143V)
# T2 sequence: T1 sequence with L30V, I54L
# [3] = target: T3, SIX6 (Homo sapiens, UniProt O95475 114-200, H141N)
# T3 sequence: T1 sequence with H28N, I54L
# [4] = target: T4, SIX6 (Homo sapiens, UniProt O95475 114-200, T165P)
# T4 sequence: T1 sequence with T52P, I54L
# [5] = target: T5, SIX6 (Homo sapiens, UniProt O95475 114-200, L143I)
# T5 sequence: T1 sequence with L30I, I54L
# [6] = target: T6, SIX6 (Homo sapiens, UniProt O95475 114-200)
# T6 sequence: T1 sequence with I54L
# [7] = target: HOXA7 (Homo sapiens, UniProt P31268 116-202)
# [8] = target: T7, SIX6 (Homo sapiens, UniProt O95475 114-200, L167M)
# T7 sequence: T1 sequence with I54M
# [9] = target: T8, SIX6 (Homo sapiens, UniProt O95475 114-200, L143M)
# T8 sequence: T1 sequence with L30M, I54L
# [10] = target: T9, SIX6 (Homo sapiens, UniProt O95475 114-200, T165G)
# T9 sequence: T1 sequence with T52G, I54L
# [11] = target: T10, SIX6 (Homo sapiens, UniProt O95475 114-200, T139Q)
# T10 sequence: T1 sequence with T26Q, I54L
# [12] = target: T11, SIX6 (Homo sapiens, UniProt O95475 114-200, T165A)
# T11 sequence: T1 sequence with T52A, I54L
# [13] = target: T12, SIX6 (Homo sapiens, UniProt O95475 114-200, L167V)
# T12 sequence: T1 sequence with I54V
# [14] = target: T13, SIX6 (Homo sapiens, UniProt O95475 114-200, T165I)
# T13 sequence: T1 sequence with T52I, I54L
# [15] = target: HOXA7 (Homo sapiens, UniProt P31268 116-202, W177C)
# [16] = target: PROP1 (Homo sapiens, UniProt O75360 56-141)
# [17] = target: PROP1 (Homo sapiens, UniProt O75360 56-141, R99H)
# [18] = target: PROP1 (Homo sapiens, UniProt O75360 56-141, F88S)
# [19] = target: T14, NKX2-6 (Homo sapiens, UniProt A6NCS4 118-204, R150C)
# T14 sequence: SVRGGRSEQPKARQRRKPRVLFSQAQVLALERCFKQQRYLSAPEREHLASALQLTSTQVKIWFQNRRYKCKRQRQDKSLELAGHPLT
# [20] = target: HOXD13 (Homo sapiens, UniProt P35453 263-343, T313R)
# [21] = target: HOXD13 (Homo sapiens, UniProt P35453 263-343)
# [22] = target: HOXD13 (Homo sapiens, UniProt P35453 263-343, T313A)
# [23] = target: T15, NKX2-6 (Homo sapiens, UniProt A6NCS4 118-204)
# T15 sequence: T14 sequence with C33R
# [24] = target: T16, NKX2-6 (Homo sapiens, UniProt A6NCS4 118-204, F151L)
# T16 sequence: T14 sequence with C33R, F34L
# HOXD13 (Homo sapiens, UniProt P35453 263-343, T313A), sequence (P35453 263-343 T313A): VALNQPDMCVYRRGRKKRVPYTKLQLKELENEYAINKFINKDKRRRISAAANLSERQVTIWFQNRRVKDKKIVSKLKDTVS
# HOXD13 (Homo sapiens, UniProt P35453 263-343, T313R), sequence (P35453 263-343 T313R): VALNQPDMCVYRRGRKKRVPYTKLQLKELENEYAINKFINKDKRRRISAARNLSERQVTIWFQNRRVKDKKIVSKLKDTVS
# HOXA7 (Homo sapiens, UniProt P31268 116-202, W177C), sequence (P31268 116-202 W177C): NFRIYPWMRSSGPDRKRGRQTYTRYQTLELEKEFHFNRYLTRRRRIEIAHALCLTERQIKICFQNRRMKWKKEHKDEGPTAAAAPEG
# HOXA7 (Homo sapiens, UniProt P31268 116-202), sequence (P31268 116-202): as the sequence (P31268 116-202 W177C) above, with C62W counted along it
# HOXD13 (Homo sapiens, UniProt P35453 263-343), sequence (P35453 263-343): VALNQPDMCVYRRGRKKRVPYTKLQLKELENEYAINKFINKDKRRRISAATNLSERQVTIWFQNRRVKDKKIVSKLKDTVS
# PROP1 (Homo sapiens, UniProt O75360 56-141, F88S), sequence (O75360 56-141 F88S): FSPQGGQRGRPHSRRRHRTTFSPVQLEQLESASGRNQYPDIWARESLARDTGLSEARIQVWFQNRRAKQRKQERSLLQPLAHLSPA
# PROP1 (Homo sapiens, UniProt O75360 56-141, R99H), sequence (O75360 56-141 R99H): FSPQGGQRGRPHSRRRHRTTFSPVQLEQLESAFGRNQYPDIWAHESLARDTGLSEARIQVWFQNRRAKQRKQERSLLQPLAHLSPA
# PROP1 (Homo sapiens, UniProt O75360 56-141), sequence (O75360 56-141): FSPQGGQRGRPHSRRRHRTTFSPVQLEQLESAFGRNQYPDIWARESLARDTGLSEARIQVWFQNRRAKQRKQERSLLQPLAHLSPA
sequence,measurement,setting,value
GACGGATA,binding signal,[1],"10.2 upbm affinity estimate (log intensity, higher = more binding, comparable within an allelic series)"
same,binding signal,[2],"9.77 upbm affinity estimate (log intensity, higher = more binding, comparable within an allelic series)"
same,binding signal,[3],"10.1 upbm affinity estimate (log intensity, higher = more binding, comparable within an allelic series)"
same,binding signal,[4],"9.43 upbm affinity estimate (log intensity, higher = more binding, comparable within an allelic series)"
same,binding signal,[5],"9.79 upbm affinity estimate (log intensity, higher = more binding, comparable within an allelic series)"
same,binding signal,[6],"10.2 upbm affinity estimate (log intensity, higher = more binding, comparable within an allelic series)"
AATACGAT,binding signal,[1],"10.6 upbm affinity estimate (log intensity, higher = more binding, comparable within an allelic series)"
same,binding signal,[7],"9.45 upbm affinity estimate (log intensity, higher = more binding, comparable within an allelic series)"
same,binding signal,[3],"10.5 upbm affinity estimate (log intensity, higher = more binding, comparable within an allelic series)"
same,binding signal,[4],"9.88 upbm affinity estimate (log intensity, higher = more binding, comparable within an allelic series)"
same,binding signal,[8],"10.3 upbm affinity estimate (log intensity, higher = more binding, comparable within an allelic series)"
same,binding signal,[9],"10.5 upbm affinity estimate (log intensity, higher = more binding, comparable within an allelic series)"
same,binding signal,[5],"10.1 upbm affinity estimate (log intensity, higher = more binding, comparable within an allelic series)"
same,binding signal,[10],"10.5 upbm affinity estimate (log intensity, higher = more binding, comparable within an allelic series)"
same,binding signal,[11],"10.7 upbm affinity estimate (log intensity, higher = more binding, comparable within an allelic series)"
same,binding signal,[12],"10.5 upbm affinity estimate (log intensity, higher = more binding, comparable within an allelic series)"
same,binding signal,[13],"10.3 upbm affinity estimate (log intensity, higher = more binding, comparable within an allelic series)"
same,binding signal,[6],"10.5 upbm affinity estimate (log intensity, higher = more binding, comparable within an allelic series)"
same,binding signal,[14],"10.4 upbm affinity estimate (log intensity, higher = more binding, comparable within an allelic series)"
same,binding signal,[15],"8.84 upbm affinity estimate (log intensity, higher = more binding, comparable within an allelic series)"
GGTGTCAC,binding signal,[1],"10.3 upbm affinity estimate (log intensity, higher = more binding, comparable within an allelic series)"
same,binding signal,[8],"9.69 upbm affinity estimate (log intensity, higher = more binding, comparable within an allelic series)"
same,binding signal,[10],"11.1 upbm affinity estimate (log intensity, higher = more binding, comparable within an allelic series)"
same,binding signal,[12],"11.1 upbm affinity estimate (log intensity, higher = more binding, comparable within an allelic series)"
GTATCTTA,binding signal,[1],"10.7 upbm affinity estimate (log intensity, higher = more binding, comparable within an allelic series)"
same,binding signal,[3],"10.7 upbm affinity estimate (log intensity, higher = more binding, comparable within an allelic series)"
same,binding signal,[4],"9.9 upbm affinity estimate (log intensity, higher = more binding, comparable within an allelic series)"
same,binding signal,[8],"10.3 upbm affinity estimate (log intensity, higher = more binding, comparable within an allelic series)"
same,binding signal,[9],"10.5 upbm affinity estimate (log intensity, higher = more binding, comparable within an allelic series)"
same,binding signal,[5],"10.2 upbm affinity estimate (log intensity, higher = more binding, comparable within an allelic series)"
same,binding signal,[10],"10.8 upbm affinity estimate (log intensity, higher = more binding, comparable within an allelic series)"
same,binding signal,[11],"11 upbm affinity estimate (log intensity, higher = more binding, comparable within an allelic series)"
same,binding signal,[12],"10.6 upbm affinity estimate (log intensity, higher = more binding, comparable within an allelic series)"
same,binding signal,[13],"10.6 upbm affinity estimate (log intensity, higher = more binding, comparable within an allelic series)"
same,binding signal,[6],"10.5 upbm affinity estimate (log intensity, higher = more binding, comparable within an allelic series)"
same,binding signal,[14],"10.5 upbm affinity estimate (log intensity, higher = more binding, comparable within an allelic series)"
ATTATCCG,binding signal,[1],"10.4 upbm affinity estimate (log intensity, higher = more binding, comparable within an allelic series)"
same,binding signal,[3],"10.3 upbm affinity estimate (log intensity, higher = more binding, comparable within an allelic series)"
same,binding signal,[4],"9.7 upbm affinity estimate (log intensity, higher = more binding, comparable within an allelic series)"
same,binding signal,[8],"10.2 upbm affinity estimate (log intensity, higher = more binding, comparable within an allelic series)"
same,binding signal,[9],"10.3 upbm affinity estimate (log intensity, higher = more binding, comparable within an allelic series)"
same,binding signal,[5],"9.95 upbm affinity estimate (log intensity, higher = more binding, comparable within an allelic series)"
same,binding signal,[10],"10.2 upbm affinity estimate (log intensity, higher = more binding, comparable within an allelic series)"
same,binding signal,[11],"10.4 upbm affinity estimate (log intensity, higher = more binding, comparable within an allelic series)"
same,binding signal,[12],"10.2 upbm affinity estimate (log intensity, higher = more binding, comparable within an allelic series)"
same,binding signal,[13],"10.2 upbm affinity estimate (log intensity, higher = more binding, comparable within an allelic series)"
same,binding signal,[6],"10.3 upbm affinity estimate (log intensity, higher = more binding, comparable within an allelic series)"
same,binding signal,[14],"10.2 upbm affinity estimate (log intensity, higher = more binding, comparable within an allelic series)"
CCCCCTTC,binding signal,[7],"7.86 upbm affinity estimate (log intensity, higher = more binding, comparable within an allelic series)"
same,binding signal,[16],"6.16 upbm affinity estimate (log intensity, higher = more binding, comparable within an allelic series)"
same,binding signal,[17],"5.96 upbm affinity estimate (log intensity, higher = more binding, comparable within an allelic series)"
same,binding signal,[18],"5.76 upbm affinity estimate (log intensity, higher = more binding, comparable within an allelic series)"
same,binding signal,[15],"8.09 upbm affinity estimate (log intensity, higher = more binding, comparable within an allelic series)"
GATCCCCC,binding signal,[4],"9.3 upbm affinity estimate (log intensity, higher = more binding, comparable within an allelic series)"
GGATCACA,binding signal,[9],"10.9 upbm affinity estimate (log intensity, higher = more binding, comparable within an allelic series)"
CCCCAGGC,binding signal,[19],"9.25 upbm affinity estimate (log intensity, higher = more binding, comparable within an allelic series)"
same,binding signal,[20],"9.43 upbm affinity estimate (log intensity, higher = more binding, comparable within an allelic series)"
same,binding signal,[21],"9.37 upbm affinity estimate (log intensity, higher = more binding, comparable within an allelic series)"
same,binding signal,[22],"9.53 upbm affinity estimate (log intensity, higher = more binding, comparable within an allelic series)"
CCCGACGC,binding signal,[20],"9.45 upbm affinity estimate (log intensity, higher = more binding, comparable within an allelic series)"
same,binding signal,[21],"9.26 upbm affinity estimate (log intensity, higher = more binding, comparable within an allelic series)"
same,binding signal,[22],"9.49 upbm affinity estimate (log intensity, higher = more binding, comparable within an allelic series)"
GCCCCGAC,binding signal,[23],"9.63 upbm affinity estimate (log intensity, higher = more binding, comparable within an allelic series)"
same,binding signal,[24],"9.35 upbm affinity estimate (log intensity, higher = more binding, comparable within an allelic series)"
GCCGGCCC,binding signal,[23],"9.25 upbm affinity estimate (log intensity, higher = more binding, comparable within an allelic series)"
same,binding signal,[24],"9.24 upbm affinity estimate (log intensity, higher = more binding, comparable within an allelic series)"
CAGATATC,binding signal,[13],"10.8 upbm affinity estimate (log intensity, higher = more binding, comparable within an allelic series)"
AGATGATA,binding signal,[13],"10.9 upbm affinity estimate (log intensity, higher = more binding, comparable within an allelic series)"
same,binding signal,[14],"10.9 upbm affinity estimate (log intensity, higher = more binding, comparable within an allelic series)"
